Many of the other results were omitted from the sample, so hits are more common in it than they were.
FECH block: inhibitors of human ferrochelatase, primary screen, biochemical, purified FECH, Ni-mesoporphyrin absorbance; Ferrochelatase, mitochondrial (Homo sapiens), P22830; Ni-mesoporphyrin absorbance 550 nm; calls only at 10 µM (by protocol); 20,000 compounds, 3.3% hits;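 active = enzyme reaction rate more than 3 SD below the solvent-only control wells on the same plate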;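 note: lower slope than DMSO wells means FECH inhibition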
Target sequence (P22830 whole entry, looked up): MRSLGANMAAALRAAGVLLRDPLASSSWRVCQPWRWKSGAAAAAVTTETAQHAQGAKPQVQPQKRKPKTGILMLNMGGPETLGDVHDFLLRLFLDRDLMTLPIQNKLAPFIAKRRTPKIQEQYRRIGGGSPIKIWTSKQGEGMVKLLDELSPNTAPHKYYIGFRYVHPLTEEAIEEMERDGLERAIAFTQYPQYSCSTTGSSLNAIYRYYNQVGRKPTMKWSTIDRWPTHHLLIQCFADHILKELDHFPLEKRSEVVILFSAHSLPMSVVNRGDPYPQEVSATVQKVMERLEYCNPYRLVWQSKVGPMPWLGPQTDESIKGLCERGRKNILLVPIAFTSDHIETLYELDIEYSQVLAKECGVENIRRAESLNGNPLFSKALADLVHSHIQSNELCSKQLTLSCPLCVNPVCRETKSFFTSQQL
Of the large screens only hits and unclear results are named; the others gave an inactive call.

Cc1nn(C)c(Cl)c1CN(CCN1CCOCC1)Cc1ccco1	none
COc1cc(-n2ncc3ccccc32)ccc1NC(C)=O	none
Cc1cc(F)ccc1NC(=O)CNCc1ccc2c(c1)OCO2	none
COc1ccc(S(=O)(=O)Nc2cnc(N3CC=C(c4ccccc4C)CC3)c(C(=O)O)c2)cc1	none
O=C(Nc1ccc2c(c1)Sc1ccccc1C(=O)N2C1CCCC1)c1cnccn1	none
CCC(C)N(Cc1ccccc1F)C(=O)c1ccc[nH]c1=O (configuration not stated)	none
COc1ccc(-c2cc(C(=O)Nc3ccc(C)cc3C)[nH]n2)cc1S(N)(=O)=O	none
CC(C)c1ccc2c(c1)-c1ccccc1S(=O)(=O)N2CC(=O)NC(C)c1ccccc1 (configuration not stated)	FECH block active
CCCc1cc(=O)n2[nH]c(CNc3ccc(Cl)cc3)nc2n1	FECH block active
CCCC(=O)Nc1ccc(Sc2cc(CCC)nc3ncnn23)cc1	none
O=C1CN(Cc2cccc(Br)c2)S(=O)(=O)c2ccccc2N1Cc1cccc(F)c1	none
O=C(C1CCCN(c2ncnc3c2nc2n3CCCCC2)C1)N1CCc2ccccc21 (configuration not stated)	none
Cc1oc(-c2cccc(Cl)c2)nc1CSc1nc(-c2ccc(Cl)cc2)cc(=O)[nH]1	none
Cc1ccc(NC(=O)CN2CCN(Cc3ccc(F)cc3)S2(=O)=O)c(C)c1	none
CC(NC(=O)CCNc1ccccc1-c1nn[nH]n1)c1ccccc1 (configuration not stated)	none
COc1ccccc1NC(=O)Nc1nc(CC(=O)Nc2ccc(Br)cc2C)cs1	none
Cc1ccc(Nc2cc(C)nc(N3CCN(S(=O)(=O)c4ccc(C)cc4C)CC3)n2)cc1	none
CN(Cc1ccccc1)c1ncc(NS(=O)(=O)c2ccc(F)c(F)c2)cc1C(=O)O	none
O=C(CC1CCN(S(=O)(=O)c2ccccc2)CC1)N1CCN(c2ccccc2)CC1	none
COc1ccc(Nc2nc(N3CCCC3)nc3c2cnn3-c2ccccc2)cc1	FECH block active
Cc1ccc(S(=O)(=O)NCc2nc3cccnc3n2CC(C)C)cc1C	FECH block active
Cc1cccc(Nc2nc(N3CCOCC3)nc3c2cnn3-c2ccccc2)c1	none
O=C(CCN1CCCCC1c1cccnc1)Nc1nc2ccccc2s1 (configuration not stated)	none
Cc1ccc(C)c(NS(=O)(=O)c2cc(C(=O)N3CCCC3)cs2)c1	FECH block active
COc1ccc(NC(=O)CN2CCN(Cc3ccccc3C)S2(=O)=O)cc1	none
O=C(CN1C(=O)C2CCCCN2C(=O)c2ccccc21)N1CCN(Cc2ccccc2)CC1 (configuration not stated)	none
Cc1ccc(CN2CCN(CC(=O)Nc3ccc(C)c(C)c3)S2(=O)=O)cc1	none
Cc1ccc(C)c(NC(=O)CN2CCCN(Cc3cccc(F)c3)S2(=O)=O)c1	none
COc1ccccc1-c1nc(C(N)=O)c2c(n1)n(-c1ccc(F)cc1)c(=O)n2C	none
O=C(CSCc1nc(-c2ccc(Cl)cc2)no1)NCC1CCCO1 (configuration not stated)	none
Cc1ccc(C)c(NS(=O)(=O)c2ccc(N)c(S(N)(=O)=O)c2)c1	FECH block active
Cc1nc2nc(C)c(NC(=O)Nc3cccc(C(F)(F)F)c3)c(=O)n2[nH]1	none
CCc1ccccc1NCc1nc2nc(C)c(Cc3ccc(Cl)cc3)c(=O)n2[nH]1	FECH block active
Cc1ccccc1NCc1cc(=O)n2[nH]c(NCc3ccc(F)cc3)nc2n1	FECH block active
O=C(c1nc(N2CCCC2)c2oc3ccccc3c2n1)N1CCCCCC1	none
O=S(=O)(Nc1nc2n(n1)C(c1c(F)cccc1Cl)C=C(c1ccccc1)N2)c1ccccc1 (configuration not stated)	FECH block active
COc1cccc(S(=O)(=O)N2CCN(Cc3nc4cccnc4n3-c3ccccc3)CC2)c1	none
O=C1CCS(=O)(=O)N1c1ccc(S(=O)(=O)NCc2ccco2)cc1	none
O=C(Nc1ccc2nc(CCc3ccccc3)[nH]c2c1)C1CCN(S(=O)(=O)N2CCOCC2)CC1	none
Cc1ccc(C(=O)N2CCC[C@@H]2C(N)=O)cc1NC(=O)C1CC1	none
CC(Cc1cnccn1)NC(=O)c1cccc(-c2cccc(F)c2)c1 (configuration not stated)	none
Cc1[nH]nc(CCC(=O)N2CC[C@@H](c3ccc4ccccc4c3)[C@H](O)C2)c1C	none
COc1cccc(NCc2cc(=O)n3[nH]c(-c4ccccc4C)nc3n2)c1	FECH block active
CC(CNCc1cnc(-c2ccc3ccccc3c2)nc1)Oc1cccnc1 (configuration not stated)	none
CC(C)(C)c1ccc(-c2nc3nc(CN4CCN(c5ccc(F)cc5)CC4)cc(=O)n3[nH]2)cc1	none
COc1ccc(N2C(=O)CCS2(=O)=O)cc1S(=O)(=O)Nc1ccc2c(c1)OCO2	none
COc1ccc(C(=O)Nc2ccc(C)c(OCc3cc(=O)n4cccc(C)c4n3)c2)cc1	none
CS(=O)(=O)Nc1nc2n(n1)C(c1ccccc1Cl)C=C(c1ccc(Br)cc1)N2 (configuration not stated)	none
CCOC(=O)N1CCC(N2C[C@H](N)C[C@H]2C(=O)NC)CC1	none
O=C(Nc1nc2c(s1)CCCC2)c1cccc(CN2CC[C@H](O)C2)c1	none
COc1ccc(OC)c(NC(=O)CN2CCCN(Cc3ccc(C)cc3)S2(=O)=O)c1	none
